In PubChem BioAssay (NCI) one finds growth data, which are given here for ten compounds.

What all share (assay): NCI-60 one-dose screen, 48 h (100 = growth as untreated, 0 = no growth, -100 = all killed)
Holding throughout (conditions): 10 µM unless noted

Experiment [1] relates to NCI-H23 lung.
Experiment [2] has as its system NCI-H226 lung.
For experiment [3], the system named is NCI-H322M lung.
Experiment [4] has as its system HOP-62 NSCLC.
The subject of experiment [5] is NCI-H460 lung.
In experiment [6] the test system is HOP-92 NSCLC.
Experiment [7] deals with NCI-H522 lung.
In experiment [8] the test system is A549/ATCC NSCLC.
For experiment [9], the system named is 786-0 renal.
Experiment [10] has as its system COLO 205 colon.

The structures appear in SMILES notation. “And” between values parts separate entries of the source, which are not always exact repeats. Equal values may be shown once. The panel holds about 83,000 compounds, 20% with a hit somewhere; the sample as a whole holds those more often.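 Cell lines were cultured in 96-well plates, exposed to a single compound concentration, and assessed for percent growth 48 hours later.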 The source made the active and inactive calls. The calls were made as follows: active = growth percent below 10; inactive = the rest.

As to `C[C@@H]1CC[C@@H]2[C@@H]1[C@H](OC(=O)/C=C/c1ccccc1)[C@]1(c3ccccc3)C[C@@H](NC(=O)CO)[C@@]2(C)O1`, the growth in experiment [1] is 97.7% (inactive); in experiment [2], 88.8% (inactive); in experiment [3] it was 98.2% (inactive); in experiment [4], 96.8% (inactive); in experiment [5], 105% (inactive); in experiment [6], 65.5% (inactive). Besides, the growth in experiment [7] is 82.3% (inactive); in experiment [8], 95% (inactive); in experiment [9], 101% (inactive); in [10] it was 99.7% (inactive).
For the compound `O=C1/C(=C/c2ccccc2[N+](=O)[O-])Cc2ccccc21`, the growth in [1] is 22.6% (inactive) and 59.2% (inactive); in experiment [2], 19.4% (inactive); in [3], 65.2% (inactive) and 71.3% (inactive); in experiment [4] it was 57.6% (inactive) and 32.8% (inactive); in experiment [5], 7.04% (active) and 23.6% (inactive); in experiment [6], 51.9% (inactive) and 77.4% (inactive). The growth was -88.7% (active) and -87.5% (active) in experiment [7]; 41.4% (inactive) and -6.77% (active) in experiment [8]; 45% (inactive) and 26.5% (inactive) in experiment [9]; -74.9% (active) and 18.5% (inactive) in experiment [10].
For the compound `O=[N+]([O-])c1ccc(S(=O)Cc2ccccc2)c([N+](=O)[O-])c1` (centres undefined), the growth is 71.8% (inactive) and 82.7% (inactive) in experiment [1]; 24.9% (inactive) in experiment [2]; 99.5% (inactive) in experiment [3]; 109% (inactive) and 47.2% (inactive) in experiment [4]; 99.8% (inactive) and 103% (inactive) in experiment [5]; 56.6% (inactive) and 7.51% (active) in experiment [6]. For the same compound, the growth is -98.3% (active) and -79% (active) in experiment [7]; 83.2% (inactive) and 40.6% (inactive) in experiment [8]; 84.2% (inactive) and 51.2% (inactive) in experiment [9]; -98.2% (active) and -92.3% (active) in experiment [10].
`O=C(/C=C/c1ccc(Cl)s1)c1ccc(Cl)s1`: the growth in experiment [1] is 89.4% (inactive) and 110% (inactive); in experiment [2], 91.4% (inactive) and 102% (inactive); in [3] it was 97.4% (inactive); in experiment [5] it was 101% (inactive) and 115% (inactive); in experiment [6], 79.3% (inactive) and 105% (inactive); in experiment [7], 70.1% (inactive) and 87.1% (inactive). Besides, the growth in experiment [8] is 96.8% (inactive); in experiment [9], 79.7% (inactive) and 94.8% (inactive); in [10], 112% (inactive) and 122% (inactive).
Take `C=C1C(=O)O[C@H]2[C@H]1CC/C(COC(=O)NCCCCNC(=O)OC/C1=C/CC[C@@]3(C)O[C@H]3[C@H]3OC(=O)C(=C)[C@@H]3CC1)=C\CC[C@@]1(C)O[C@@H]21`: the growth in experiment [1] is 38.3% (inactive); in [2] it was 53.2% (inactive); in experiment [3], 98.5% (inactive); in experiment [4], 73.8% (inactive); in [5] it was 102% (inactive); in [6] it was -32.8% (active). The growth in experiment [7] is -61.4% (active); in experiment [8] it was 94.9% (inactive); in experiment [9] it was 22.7% (inactive); in experiment [10], -43.4% (active).
Turning to `O=C1N=c2ccccc2=C1c1sc(=S)n(C2CC(=O)N(c3ccc(Cl)cc3)C2=O)c1O` (centres undefined), the growth is 99.2% (inactive) in experiment [1]; 92% (inactive) in [2]; 104% (inactive) in experiment [3]; 93.2% (inactive) in experiment [4]; 102% (inactive) in [5]; 98.6% (inactive) in experiment [6]. In addition, the growth in experiment [7] is 97.1% (inactive); in [8] it was 107% (inactive); in experiment [9], 102% (inactive); in experiment [10], 118% (inactive).
On to `C=C(C)[C@@H]1CC[C@]2(C(=O)N3CCN(C)CC3)CC[C@]3(C)[C@H](CC[C@@H]4[C@@]5(C)CC(CCCNC(C)=O)(CCCNC(C)=O)[C@H](OC(C)=O)C(C)(C)[C@@H]5CC[C@]43C)[C@@H]12`, for which the growth in experiment [1] is 98.2% (inactive); in [2], 99.1% (inactive); in experiment [3], 105% (inactive); in [4], 103% (inactive); in experiment [5], 99.5% (inactive); in [6], 98.2% (inactive). Moreover, the growth in [7] was 96.3% (inactive); in experiment [8], 102% (inactive); in [9], 99.8% (inactive); in experiment [10], 106% (inactive).
For the compound `CCCCC#Cc1c(/C=C(\CCCC)SCC)n(C)c(=O)[nH]c1=O`, the growth in [1] is 94.1% (inactive); in experiment [2], 93.2% (inactive); in experiment [3], 97.7% (inactive); in experiment [4] it was 94.8% (inactive); in experiment [5], 93.8% (inactive); in experiment [6] it was 82.8% (inactive). In addition, the growth in [7] is 79.7% (inactive); in experiment [8] it was 83.1% (inactive); in experiment [9] it was 98.5% (inactive); in experiment [10], 108% (inactive).
`O=C1C=CC(=O)N1c1ccc2ccccc2c1`: the growth in experiment [1] is 93.4% (inactive) and 103% (inactive); in experiment [2], 97.6% (inactive) and 111% (inactive); in experiment [3] it was 118% (inactive) and 103% (inactive); in [4], 101% (inactive); in [5] it was 110% (inactive) and 111% (inactive); in experiment [6], 81.8% (inactive) and 84.1% (inactive). In addition, the growth is -58.9% (active) and -24.2% (active) in experiment [7]; 99% (inactive) in [8]; 103% (inactive) and 104% (inactive) in experiment [9]; -58.5% (active) and -42.5% (active) in [10].
With `Nc1ncc(-c2ccc3ncnc(N4CCc5ccc(Cl)cc54)c3c2)cc1C(F)(F)F`, the growth in [1] was 35.4% (inactive); in experiment [2], 20.5% (inactive); in experiment [3], 7.25% (active); in experiment [4] it was 17.3% (inactive); in experiment [5] it was 18.1% (inactive); in [6], -7.6% (active). Moreover, the growth is 14.1% (inactive) in [7], 13.5% (inactive) in experiment [8], 8.59% (active) in experiment [9] and 7.3% (active) in experiment [10].
